12-LOX inh = Primary qHTS assay for inhibitors of human arachidonate 12S-lipoxygenase (ALOX12): Round 2. Polyunsaturated fatty acid lipoxygenase ALOX12 (Homo sapiens), P18054. purified 12hLO, xylenol orange hydroperoxide absorbance. Potency, µM (highest dose often 108 µM), actives largely listed as inhibitors. 580,000 tested, 1.1% active. AID 1671190, 2021
Target sequence (P18054 whole entry, looked up): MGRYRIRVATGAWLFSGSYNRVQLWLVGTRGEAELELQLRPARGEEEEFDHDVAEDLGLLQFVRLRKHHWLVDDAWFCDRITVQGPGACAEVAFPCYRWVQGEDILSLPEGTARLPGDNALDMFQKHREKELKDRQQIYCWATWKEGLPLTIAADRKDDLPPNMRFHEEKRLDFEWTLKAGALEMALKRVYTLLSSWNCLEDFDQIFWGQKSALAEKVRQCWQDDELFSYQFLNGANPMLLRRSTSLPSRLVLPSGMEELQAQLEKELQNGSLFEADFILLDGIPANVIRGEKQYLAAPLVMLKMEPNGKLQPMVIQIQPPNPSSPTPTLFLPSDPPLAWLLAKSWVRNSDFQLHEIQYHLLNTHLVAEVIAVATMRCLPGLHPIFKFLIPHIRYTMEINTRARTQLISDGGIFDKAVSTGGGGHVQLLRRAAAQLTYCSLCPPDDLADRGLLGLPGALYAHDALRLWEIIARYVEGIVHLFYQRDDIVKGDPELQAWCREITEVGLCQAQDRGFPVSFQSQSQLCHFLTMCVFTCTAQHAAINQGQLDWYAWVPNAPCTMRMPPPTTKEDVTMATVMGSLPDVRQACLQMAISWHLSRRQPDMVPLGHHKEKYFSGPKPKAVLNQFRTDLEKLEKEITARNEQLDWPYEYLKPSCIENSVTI
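Purified human 12hLO at 150 nM in 25 mM Hepes, 0.01% Triton X-100, pH 7.0, preincubated 15 min at room temperature with compound. Reaction started with 40 uM arachidonic acid, 30 min at room temperature. Hydroperoxide measured by Fe-xylenol orange, 573/405 nm absorbance ratio.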
uPA surface inh = qHTS for Inhibitors of Cell Surface uPA Generation; cell surface uPA generation assay, qHTS; Potency, µM (titrated, usually from 38.3 µM), usual class: inhibitors; 330,000 tested, 0.31% active; active = well fitted inhibition curve with a large enough effect; inconclusive = small, poorly fitted or top-dose-only effect; inactive = no such curve, though single readings can be large or run the other way; tested in mouse RAW 264.7 cells; note: nearly all actives have a fitted effect of over 55% in size
a7 integrin act = qHTS for Activators of Integrin-Mediated Alleviation for Muscular Dystrophy; alpha7betagal myoblasts, beta-gal FDG fluorescence, 48 h; Potency, µM (titrated, usually from 38.3 µM), actives largely listed as activators; 350,000 tested, 0.064% active; AID 624291, 2012; note: nearly all actives have a fitted effect of over 60% in size
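Alpha7betagal+/- myoblasts (passage 13) were plated 16-24 hr, then exposed to compounds (1:260 dilution of DMSO stock) for 48 hours at 37C. After MPER lysis, β-galactosidase reporter activity was read as FDG fluorescence (ex 480/em 540) after 30 minutes.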
Nrf2 ARE act = qHTS of Nrf2 Activators. AREc32 ARE-luciferase reporter (MCF7-derived line), luminescence, 24 h. Potency, µM (top dose mostly 46.1 µM), actives largely listed as activators. 410,000 tested, 0.31% active; note: nearly all actives have a fitted effect of over 65% in size
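For detection, Steady-Glo was added and plates sat 30 min at RT; before that, AREc32_Fluc cells grown overnight in OPTI-MEM/5% FBS had been treated with 23 nL compound for 24 hr at 37 deg C.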
IL2 activator = qHTS of IL-2 Activators; 360,000 tested, 0.065% active; IL-2 activation reporter assay, cell-based qHTS; stimulated with anti-CD3/CD4/CD28 beads; in transgenic mouse T cells; AID 652025, 2013; activation, % (series mostly up to about 46 µM); in the data active = activation above about 50%; inconclusive = mostly about 30% to 49%
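First, unstimulated transgenic mouse T cells were exposed to compound for 60 min. Next, anti-CD3/anti-CD4-coated beads with anti-CD28 were added. Finally, after 18 h at 37 degrees C, EGFP and DsRed were imaged.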
Of the large screens only hits and unclear results are named; the others gave an inactive call; ! = not confirmed by another sample. Only some compounds are listed: those with a hit (about 1.5% of all), similar ones and a draw of the others. Unless noted, calls come from the whole dose curve; as a rule, active = well fitted curve in the direction sought with a large enough effect; inconclusive = small, poorly fitted or top-dose-only effect, or another doubt; inactive = no such curve, though single readings can be large; an effect the other way counts as inactive or inconclusive.

COc1ccc(NC(=O)/C(C#N)=C/c2c(C)nn(-c3ccc(F)cc3)c2Cl)cc1Cl	none
Cc1cc(C)c(NC(=O)CSc2nnc(-c3ccc(F)cc3)n2N)c(C)c1	none (no result: uPA surface inh, a7 integrin act, Nrf2 ARE act, IL2 activator)
O=C(/C=C/c1ccco1)NC(=S)Nc1cccc([N+](=O)[O-])c1	12-LOX inh 39.8µM
O=C(Cc1ccc(N(Cc2ccc(F)cc2)C(=O)c2ccco2)cc1)NCc1ccc(F)cc1	12-LOX inh 31.6µM (no result: uPA surface inh, a7 integrin act, Nrf2 ARE act, IL2 activator)
Cc1cccc(C(=O)NC2C(=O)NNC2c2ccc(Cl)cc2)c1 (configuration not stated)	12-LOX inh 14.1µM
O=S1(=O)C[C@H](NC2CCCC2)[C@@H](S(=O)(=O)c2ccccc2)C1	none (no result: uPA surface inh, a7 integrin act, Nrf2 ARE act, IL2 activator)
Cc1ccc(-n2nc3cc(C)c(NC(=S)NC(=O)/C=C/c4ccco4)cc3n2)cc1	12-LOX inh 44.7µM
CC(CCc1ccccc1)N1CCN(Cc2ccccc2)CC1 (configuration not stated)	12-LOX inh 5.62µM
CC1(C)CC2(CC(c3ccccc3)Oc3cc(O)ccc32)NC(=S)N1 (configuration not stated)	12-LOX inh 31.6µM, a7 integrin act inconclusive
O=C(NCc1ccccc1)c1ccc(CN2C(=O)NC3(CCOCC3)C2=O)cc1	none (no result: uPA surface inh, a7 integrin act, Nrf2 ARE act, IL2 activator)
CCC(C(=O)Nc1cc(OC)cc(OC)c1)n1c(=O)[nH]c2ccccc2c1=O (configuration not stated)	none (no result: uPA surface inh, a7 integrin act, Nrf2 ARE act, IL2 activator)
Cc1nc(-c2ccccc2)sc1-c1ccccc1	none (no result: uPA surface inh, a7 integrin act, Nrf2 ARE act, IL2 activator)
COc1ccccc1NC(=S)NC(=O)/C=C/c1ccco1	12-LOX inh 39.8µM
S=c1[nH]nc(-c2ccc(Cl)cc2)n1-c1ccc(Cl)cc1	12-LOX inh 10µM
CCN1CCN(c2nc3c(c(=O)[nH]c(=O)n3C)n2CC(O)COc2ccc(Cl)cc2)CC1 (configuration not stated)	none (no result: uPA surface inh, a7 integrin act, Nrf2 ARE act, IL2 activator)
O=C(Nc1nnc(-c2ccccc2F)s1)C1CCCO1 (configuration not stated)	Nrf2 ARE act 3.16µM
O=C(Nc1nnc(-c2ccccc2F)s1)Nc1ccccc1F	Nrf2 ARE act 8.91µM
CN(Cc1ccccc1)C(=O)C1CCN(Cc2cccc3ccccc23)CC1	12-LOX inh 1.26µM (no result: uPA surface inh, a7 integrin act, Nrf2 ARE act, IL2 activator)
CC(Sc1cccc[n+]1[O-])C(=O)Nc1ccc(C(N)=O)cc1 (configuration not stated)	none (no result: uPA surface inh, a7 integrin act, Nrf2 ARE act, IL2 activator)
COc1ccccc1N1CCN(Cc2cc(Br)c(O)c3ncccc23)CC1	12-LOX inh 35.5µM, uPA surface inh 2.82µM
CN1CCc2cc3c(c4c2[C@H]1[C@H](O)c1ccccc1-4)OCO3	uPA surface inh inconclusive
COc1ccc(NC(=O)N2CCOc3ccc(CN4CCc5ccccc5C4)cc3C2)cc1	none (no result: uPA surface inh, a7 integrin act, Nrf2 ARE act, IL2 activator)
S=c1[nH]c(-c2ccccc2)cn1/N=C/c1ccc(Br)cc1	12-LOX inh 39.8µM
O=C1Nc2ccccc2Oc2cc(Oc3ccc(Cl)cc3)ccc21	none (no result: uPA surface inh, a7 integrin act, IL2 activator)
Oc1ccc(N=Cc2ccc(OCc3ccccc3)cc2)cc1	uPA surface inh inconclusive, Nrf2 ARE act 14.1µM
CCSCCNc1nc(COC)nc2c1cnn2C	none (no result: uPA surface inh, a7 integrin act, Nrf2 ARE act, IL2 activator)
COCC(=O)N1CCCC(C(=O)N2CCN(c3ccc(F)cc3)CC2)CCNC(=O)CC1 (configuration not stated)	none (no result: uPA surface inh, a7 integrin act, Nrf2 ARE act, IL2 activator)
O=C(NNC(=O)C1CCCC1)c1ccc([N+](=O)[O-])cc1Cl	none (no result: uPA surface inh, a7 integrin act, Nrf2 ARE act, IL2 activator)
Cc1ccc(Nc2nnc(SCC(=O)NCCN3C(=O)CSC3=O)s2)cc1C	uPA surface inh 5.01µM
O=C1NN(c2ccc(Br)cc2)C(=O)/C1=C\c1ccc(O)cc1O	12-LOX inh 39.8µM, a7 integrin act inconclusive
N#C/C(=C/c1ccc(O)c(O)c1)C(=O)NCc1ccc(Cl)cc1	12-LOX inh 25.1µM
CC1(C)CC2(CC(c3ccccc3)Oc3cc(O)ccc32)NC(=O)N1 (configuration not stated)	none (no result: uPA surface inh, a7 integrin act, Nrf2 ARE act, IL2 activator)
Cc1cccc(NC(=S)NC(=O)/C=C/c2ccco2)c1	12-LOX inh inconclusive
COc1ccc(-c2n[nH]c(=S)n2-c2ccc(C)cc2)cc1	12-LOX inh 17.8µM
FC(F)(F)c1ccccc1CN1CCC(Cc2ccccc2)CC1	12-LOX inh 0.708µM
COc1ccc(C(C#N)=C2C=CC(=NO)C=C2)cc1	12-LOX inh inconclusive, a7 integrin act inconclusive, Nrf2 ARE act 1.26µM
CC(C)C1=NOC2(CCN(CC3CCCCC3)CC2)C1	none (no result: uPA surface inh, a7 integrin act, Nrf2 ARE act, IL2 activator)
Cc1ccccc1CN1CCC(N(C)Cc2ccccc2)CC1	12-LOX inh 0.562µM (no result: uPA surface inh, a7 integrin act, Nrf2 ARE act, IL2 activator)
O=C1NN(c2ccccc2)C(=O)C1=Cc1ccccc1O	12-LOX inh inconclusive (no result: uPA surface inh)

From PubChem
